This is an account of results in the supplement of paper PMC8773631.

Where a name gives a salt, the structure may show the parent alone. ± gives the uncertainty stated by the source.

The assay relates to NCC-MFS5-C1. The experiment in a line: cell viability relative to DMSO control; higher = less growth inhibition. The following applies: 10 µM; treatment time: 3 days. The method, then:
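NCC-MFS5-C1 myxofibrosarcoma cells (1x10^4 per well, 384-well) were treated on day 2 with 10 µM of each drug. On day 5, viability was read by CCK-8 absorbance at 450 nm and normalised to the DMSO control (%), n = 2.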
Consider `CCCCCOC(=O)Nc1nc(=O)n([C@@H]2O[C@H](C)[C@@H](O)[C@H]2O)cc1F` [Capecitabine], for which the cell viability is 72.9 ± 5.9%. As for `C[C@]1(O)C[C@@H](c2nc(-c3ccc4ccc(-c5ccccc5)nc4c3)c3c(N)nccn32)C1` [Linsitinib (OSI-906)], the figure is 57 ± 0.57%. Regarding `COc1cccc2c1C(=O)c1c(O)c3c(c(O)c1C2=O)C[C@@](O)(C(=O)CO)C[C@@H]3O[C@H]1C[C@H](N)[C@@H](O)[C@H](C)O1` [Epirubicin HCl], the cell viability is 45.5 ± 1%. The result for `Cc1cc(Nc2ncc(Cl)c(Nc3ccccc3S(=O)(=O)C(C)C)n2)c(OC(C)C)cc1C1CCNCC1` [Ceritinib (LDK378)] reads 7.58 ± 6.4%; that for `Nc1ncn([C@H]2C[C@H](O)[C@@H](CO)O2)c(=O)n1` [Decitabine], 134 ± 7.4%.
